Reference: PubChem BioAssay AID504467 (National Center for Advancing Translational Sciences (NCATS), 2011)
Hit rate of the full screen: of about 330,000 compounds, about 7,700 (2.3%) were called active. Inconclusive results (about 26%) are left out. The sample holds actives, similar compounds and a random draw of the others, so the mix is not that of the screen. The call rests on the fitted dose curve; in most records, active means well fitted inhibition curve with a large enough effect; inconclusive means small, poorly fitted or top-dose-only effect, or effect the other way; inactive means flat fitted curve, though single readings scatter.

test: qHTS screen for small molecules that inhibit ELG1-dependent DNA repair in human embryonic kidney (HEK293T) cells expressing luciferase-tagged ELG1; conditions: HEK293T ELG1-luciferase reporter, luminescence, 16 h, DNA damage induced by 5-fluorouridine; series mostly up to 46.1 µM; activity change, negative = inhibition: at the top concentration; further: nearly all actives have a fitted effect of over 55% in size
How it was run: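 HEK293T cells expressing luciferase-tagged ELG1 (2,000/well) received 5-Fluorouridine plus compound or DMSO for 16 hr at 37 °C. Luciferase was read by ONE-Glo luminescence after 30 min at room temperature.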
On the % scale 0 is the no-effect control and ±100 the full control effect; potency means the concentration at half of the fitted maximal effect.

Row | SMILES | activity change, negative = inhibition | Potency
1 | Cc1onc(-c2ccc(Cl)cc2)c1-c1ccnn1S(=O)(=O)c1ccc(Cl)cc1 |  | 14.6 µM (active)
2 | CCc1ccc(CN(C)C(=O)C2CCC(=O)N(Cc3cccc(OC)c3)C2)nc1 (configuration not stated) | 16.9% (inactive) | 
3 | COc1ccccc1NC(=O)CSc1nnc(CNC(=O)c2ccccc2F)o1 | 0.554% (inactive) | 
4 | CCOC(=O)CN(Cc1ccc(OC)c(OC)c1)S(=O)(=O)c1ccc(OC)cc1 | 3.12% (inactive) | 
5 | CCC(CO)Oc1cc(NC(=O)c2cccc3ccccc23)c2ncn(C(C)C)c2c1 (configuration not stated) |  | 14.6 µM (active)
6 | CC(OC(=O)CNC(=O)c1ccco1)C(=O)Nc1ccc(Cl)cn1 (configuration not stated) | 24.7% (inactive) | 
7 | COC(=O)c1cc(NC(=O)c2cc(C(C)(C)C)nn2Cc2cccc(C)c2)ccc1N1CCOCC1 |  | 16.4 µM (active)
8 | Cc1ccc(C(=O)NCCNC(=O)c2cnccn2)cc1 | -0.272% (inactive) | 
9 | C#CCOc1ccccc1/C=C1/C(=O)ON=C1C | 6.14% (inactive) | 
10 | CCCC(=O)Nc1nnc(-c2ccccc2)o1 | 16.7% (inactive) | 
11 | O=C(CCC1CCCCC1)Nc1cc(C(F)(F)F)ccc1N1CCOCC1 | -4.46% (inactive) | 
12 | CC1(C)Oc2ccc3ccc(=O)oc3c2/C(=N/O)C1=O | 1.95% (inactive) | 
13 | C/C(=N\OC(=O)c1ccccc1)c1c(C)nc2cc(C)ccn12 | -4.4% (inactive) | 
14 | COc1ccc(-c2c(C)cc3oc(=O)cc(-c4ccccc4)c3c2C)cc1F | 19.1% (inactive) | 
15 | Cc1cc(C)c2cc(CN(Cc3nnnn3Cc3ccc(F)cc3)C3CCCC3)c(=O)[nH]c2c1 | 4.9% (inactive) | 
16 | O=C(O)C(NS(=O)(=O)c1cccc2nsnc12)c1ccccc1 (configuration not stated) | -7.45% (inactive) | 
17 | O=C(NCc1ccccc1CN1CCCC1)c1cccc(S(=O)(=O)Nc2ccc(F)cc2)c1 | 2.84% (inactive) | 
18 | COCC(C)n1c(SCC(=O)NC2CCCCC2C)nc2ccccc2c1=O (configuration not stated) | -8.42% (inactive) | 
19 | C=C1CCC(N(O)c2cc(C)on2)C(=C)CCC2C1CC2(C)C (configuration not stated) | 13.3% (inactive) | 
20 | O=C(Nc1cccc(Cl)c1)C1CCCN(c2cnccn2)C1 (configuration not stated) | 15.8% (inactive) | 
21 | COc1ccc(CN(C(=O)CSc2nnc(-c3ccc(OC)c(OC)c3)o2)c2ccc(F)cc2)cc1 |  | 16.4 µM (active)

Row | SMILES | activity change, negative = inhibition | Potency
22 | C=CCn1c(SCc2nnc(-c3ccccc3)o2)nnc1C(O)c1ccccc1 (configuration not stated) | -0.318% (inactive) | 
23 | CC(=O)Nc1ccc(Nc2c3ccccc3nc3ccccc23)cc1 | -3.14% (inactive) | 
24 | Cc1nc2sc(C(=O)c3ccccc3)c(N)c2c2c1CCCC2 | -1.68% (inactive) | 
25 | COc1ccc(CC(=O)Nc2c(C(N)=O)oc3ccccc23)cc1 | -23.4% (inactive) | 
26 | Cc1nc2ccc(NC(=O)C3CCCCC3)cc2s1 | 11.8% (inactive) | 
27 | O=C(CC(O)(C(F)(F)F)C(F)(F)F)Nc1ccc(Cl)c(Cl)c1 |  | 4.11 µM (active)
28 | Cc1ccc(NC(=O)C2CCC(C(C)(C)C)CC2)cc1S(=O)(=O)N1CCOCC1 (configuration not stated) |  | 23.1 µM (active)
29 | Cn1cc(CCC(=O)NC2CC2)c2ccccc21 | -3.64% (inactive) | 
30 | CC(Cc1cccs1)N(Cc1ccc(Cl)cc1)C(=O)c1ccncc1 (configuration not stated) | -6.31% (inactive) | 
31 | N#CC(Cc1cc2ccccc2n1S(=O)(=O)c1ccccc1)OCc1ccccc1 (configuration not stated) | -3.89% (inactive) | 
32 | CCOc1ccc(CN2CCN(Cc3c[nH]c4ccccc34)CC2)cc1 |  | 13 µM (active)
33 | COC(=O)[C@]1(Cc2ccccc2)N[C@H](CN(C)S(=O)(=O)c2ccc(F)cc2)[C@@H]2C(=O)N(Cc3ccccc3)C(=O)[C@@H]21 | -21.5% (inactive) | 
34 | Cc1cccc(C)c1NC(=O)COC(=O)c1c(C)nn(-c2ccccc2)c1C | -24.2% (inactive) | 
35 | Cc1ccc(OCCNC(=O)CN2C(=O)NC3(CCCC3)C2=O)cc1 | 1.29% (inactive) | 
36 | CCOC(=O)CC1(NC(=O)c2cc(COc3cncc(Cl)c3)on2)CCCCC1 | -8.66% (inactive) | 
37 | COc1cccc(NC(=O)CN(C)C(=O)Cc2ccc(Cl)cc2Cl)c1 | -1.46% (inactive) | 
38 | NC(=O)c1nsc(C(=O)N(CCCN2CCOCC2)C(C(=O)NC2CCCCC2)c2ccc(Cl)cc2)c1N (configuration not stated) | 5.9% (inactive) | 
39 | Cc1ccc(Nc2nc(-c3sc(NC(=O)c4ccccc4)nc3C)cs2)cc1 | -1.44% (inactive) | 
40 | CCOc1ccc(CC(=O)NCCS(=O)(=O)N2CCN(c3ccccc3)CC2)cc1 | -28.2% (inactive) | 
41 | COc1ccccc1C(CNC(=O)c1ccc(C)c(S(=O)(=O)N2CCCCC2)c1)N(C)C (configuration not stated) | 7.46% (inactive) | 
42 | COc1ccc(CCNC(=S)N2CCN(S(=O)(=O)c3ccc(F)cc3)CC2)cc1 | 15.3% (inactive) | 

Row | SMILES | activity change, negative = inhibition | Potency
43 | CN1c2ccc(C=O)c3c(C=O)ccc(c23)N(C)C1(C)C |  | 6.51 µM (active)
44 | O=C(Nc1ccncc1)c1c(F)cccc1F |  | 6.51 µM (active)
45 | Cc1cc(=O)oc2c3c(cc(OCC(=O)N[C@H](C(=O)O)c4ccccc4)c12)OC(C)(C)CC3 | -12.2% (inactive) | 
46 | Cc1ccc(CN2CC(C(=O)NNC(=O)Cn3ccc(C(F)(F)F)n3)CC2=O)cc1 (configuration not stated) | -0.475% (inactive) | 
47 | COc1ccc(NC(=O)COC(=O)Cn2c(C)nc3ccccc32)cc1OC | 9.39% (inactive) | 
48 | COc1cc(OC)cc(C(=O)NNC(=O)Cc2cccs2)c1 | 19% (inactive) | 
49 | COc1ccccc1N(CCOc1ccccc1)S(=O)(=O)c1ccccc1 | -19.8% (inactive) | 
50 | COc1ccc(-c2cc(C(=O)N(C)CC(=O)Nc3ccccc3Cl)c3ccccc3n2)cc1OC |  | 2.06 µM (active)
51 | CC(=O)NCc1ccc(-c2csc(NC(=O)CCCc3nc4ccccc4c(=O)[nH]3)n2)cc1 | -16.2% (inactive) | 
52 | CCN(CC)S(=O)(=O)c1ccc(N(C)Cc2cccc(OC)c2OC)nc1 |  | 13 µM (active)
53 | CCC1CCCCN1C(=O)CSc1nc2c(c(=O)n1C)SC(C)C2 (configuration not stated) | -8.54% (inactive) | 
54 | O=C(CSCC(=O)Nc1cccc([N+](=O)[O-])c1)Nc1ccccc1 | 15.4% (inactive) | 
55 | CC1CCCC(NC(=O)c2cc(S(=O)(=O)N3CCCCC3)ccc2Cl)C1C (configuration not stated) | 9.38% (inactive) | 
56 | O=C(CSc1ncn[nH]1)Nc1ccc(Br)cc1Br | 18% (inactive) | 
57 | COc1cccc(CNC(=O)CN2C(=O)NC(Cc3ccccc3)(c3ccccc3)C2=O)c1 (configuration not stated) | -5.01% (inactive) | 
58 | CCOc1ccc(-n2c(SCC(=O)OC)nc3sc4c(c3c2=O)CCN(C)C4)cc1 | 7.61% (inactive) | 
59 | O=C(COC(=O)CCCN1C(=O)c2cccc3cccc(c23)C1=O)NC1CCS(=O)(=O)C1 (configuration not stated) | 16.1% (inactive) | 
60 | Cc1cccc(NC(=O)c2ccc3c(=O)n(CC4CCCO4)c(=S)[nH]c3c2)c1 (configuration not stated) |  | 16.4 µM (active)
61 | CCCCn1c(N)c(N(CC)C(=O)c2ccc(N(C)S(=O)(=O)c3ccc(C)cc3)cc2)c(=O)[nH]c1=O | 2.79% (inactive) | 
62 | CC1Cc2ccccc2N1C(=O)CSc1nnc(-c2ccc(S(=O)(=O)N3CCCCC3)cc2)o1 (configuration not stated) | -1.63% (inactive) | 
